G9a block – G9a (human) methyltransferase inhibition. Q96KQ7. G9a H3K9 monomethylation, AlphaScreen, 2 h. Potency, µM (highest dose often 102 µM), actives largely listed as inhibitors. 350,000 tested, 8.8% active; further: nearly all actives have a fitted effect of over 75% in size
Target sequence (Q96KQ7 913-1193 limits assumed): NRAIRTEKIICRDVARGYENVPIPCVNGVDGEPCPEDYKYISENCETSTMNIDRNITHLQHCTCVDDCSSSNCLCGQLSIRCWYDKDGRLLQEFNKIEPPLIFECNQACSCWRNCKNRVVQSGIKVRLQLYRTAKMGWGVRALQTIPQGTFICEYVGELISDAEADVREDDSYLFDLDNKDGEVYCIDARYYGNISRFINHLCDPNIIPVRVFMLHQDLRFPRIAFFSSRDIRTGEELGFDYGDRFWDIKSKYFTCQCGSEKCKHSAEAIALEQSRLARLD
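Readings reflect AlphaScreen signal from monomethyl-H3K9 antibody detection. HMT at 20 nM; substrate b-H3K9 500 nM; cofactor SAM 20 uM; 2 h RT reaction; compounds tested as titrations in qHTS with 15 min preincubation.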
JMJD2A Tudor – JMJD2A Tudor domain (human) inhibition. O75164. AlphaScreen JMJD2A-Tudor / H3K4me3 peptide binding. Potency, µM (titrated, usually from 114 µM), hits mostly inhibitors. 390,000 tested, 4.4% active. AID 504339; further: nearly all actives have a fitted effect of over 50% in size
PLK1 PBD inh – blocks phosphopeptide binding to human PLK1 polo-box domain | P53350 | Plk1 PBD binding of FITC phosphopeptide, fluorescence polarization | 360,000 tested, 2.8% active | Potency, µM, most hits filed as inhibitors | AID 720504; further: series mostly up to about 57 µM; nearly all actives have a fitted effect of over 65% in size
BAZ2B block – inhibitors of human BAZ2B bromodomain. AlphaScreen BAZ2B-H3K14Ac peptide displacement. Potency, µM (series often up to 114 µM), hits mostly inhibitors. 360,000 tested, 4.4% active. AID 504333; further: nearly all actives have a fitted effect of over 60% in size
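Multi-concentration screen (max 110 uM) measuring displacement of acetylated histone H3 peptide from BAZ2B by AlphaScreen, using 50 nM protein, 50 nM peptide and 10 ug/mL streptavidin donor plus Ni-chelate acceptor beads.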
HP1b chromo inh – HP1-beta chromodomain-methylated histone interaction inhibition; P83916; AlphaScreen HP1-beta / biotin-H3K9me3 peptide binding; Potency, µM (titrated, usually from 114 µM), most hits filed as inhibitors; 390,000 tested, 0.56% active; further: nearly all actives have a fitted effect of over 70% in size
Target sequence (P83916 whole entry, looked up): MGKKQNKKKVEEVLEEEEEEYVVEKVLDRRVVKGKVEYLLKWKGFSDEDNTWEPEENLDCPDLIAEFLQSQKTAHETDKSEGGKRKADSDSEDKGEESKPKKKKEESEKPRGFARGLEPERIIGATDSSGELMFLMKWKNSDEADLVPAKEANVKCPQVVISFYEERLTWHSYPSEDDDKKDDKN
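AlphaScreen: HP1-beta (50 nM) preformed 30 min with biotin-H3(1-18)K9me3 peptide (50 nM) in PBS pH 7.4, 0.01% Tween-20. Compound added for 30 min at RT, then streptavidin donor/nickel chelate acceptor beads (10 ug/mL) for 30 min.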
PI5P4Ka inh – PI5P4K alpha (human) kinase inhibition | P48426 | max response, % | 330,000 tested, 1.2% active | PI5P4Kalpha enzyme, ADP-Glo luminescence, 60 min; stronger effect = lower value | AID 652105; active means max response of -50% or lower; inconclusive means between -30% and -50%; inactive means -30% or higher; further: value at the top dose of about 77 µM
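PI5P4Kalpha ADP-Glo assay; 5 microM ATP final; 60 min RT reaction; HEPES pH 7.4/EGTA/CHAPS, 5% DMSO; controls lacking substrate or enzyme; luminescent end-point.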
Hits are given with their value; – = inactive; ? = inconclusive; · = no result given; [ ] = remark or other dose. Shown are actives, neighbours in structure and some others; about 12% of the full set was active somewhere. Unless noted, the call rests on the fitted dose curve; in most records, active means well fitted curve in the direction sought with a large enough effect; inconclusive means small, poorly fitted or top-dose-only effect, or another doubt; inactive means no such curve, though single readings can be large; an effect the other way counts as inactive or inconclusive.

SMILES | G9a block | JMJD2A Tudor | PLK1 PBD inh | BAZ2B block | HP1b chromo inh | PI5P4Ka inh
O=C(O)c1cccc(N/N=C/c2ccc(OC(F)(F)F)cc2)c1 | 14µM | ? | – | ? | – | –
O=C(Nc1nnc(-c2cccs2)o1)c1cccc(C(F)(F)F)c1 | – | ? | 30µM | – | – | –
Cc1cc2oc3c(c(=O)c2cc1C)C(c1ccc(C(C)C)cc1)N(CCCN1CCOCC1)C3=O (stereo not drawn) | 50.1µM | ? | – | – | – | –
Cn1ccnc1Sc1cc(NCCCO)c([N+](=O)[O-])c2nonc12 | 56µM | – | 3µM | – | – | –
O=C(C[n+]1cc(Br)cc(Br)c1)c1cccc([N+](=O)[O-])c1 | – | – | – | 50.1µM | – | –
CN(C)c1ccc(NC(=O)C(=O)C2C(=O)Nc3ccccc32)cc1 (stereo not drawn) | 56µM | – | – | – | – | –
CS(=O)(=O)c1ccc2nc(NC(=O)c3ccccc3)sc2c1 | – | – | – | – | – | –
CCOc1cc(C(=S)N2CCOCC2)ccc1OC(=O)c1ccc(C)cc1 | 45µM | ? | – | – | – | –
C=C1C=CS(=O)(=O)N(C(CC(C)C)C(=O)OC)C1 (stereo not drawn) | · | – | · | · | – | ·
CCCNC(=O)Cn1nc(-c2ccc(C)cc2)c2cnc3ccc(CC)cc3c21 | – | – | · | – | – | ·
CN(C(=O)c1cc2c(=O)n3ccccc3nc2n1C)c1ccccc1 | – | – | · | – | – | ·
COC(=O)CSc1nnc(NC(=O)c2ccc3c(c2)OCO3)s1 | 31.6µM | – | – | – | – | –
CCc1ccc(N(CC)C(=O)c2cc3c(=O)oc4ccc(C)cc4c3s2)cc1 | – | – | · | – | – | ·
COc1ccc(NC(=O)CC(NCCc2ccccc2)C(=O)O)c(OC)c1 (stereo not drawn) | 28.2µM | 4.47µM | – | – | – | –
CCOc1cc(N2CCOCC2)c(OCC)cc1NC(=O)COc1ncnc2ccccc12 | ? | – | – | ? | – | ·
Nc1ccc2nn(-c3ccccc3)nc2c1 | · | – | 21µM | – | – | –
COc1cccc(NC(=O)CSCc2cc(=O)n3nc(C4CC4)sc3n2)c1 | – | – | – | – | – | –
O=S1(=O)N=C(Oc2ccccc2F)c2ccccc21 | · | 79.4µM | · | · | · | ·
COC/C=C/C1=CC2=CC(=O)C(C)(OC(=O)c3cnc4ccccc4n3)C(=O)C2=CN1c1ccc(CO)cc1 (stereo not drawn) | · | · | · | 10µM | · | ·
CC1(c2nnc(-c3cccc(Cl)c3)o2)CC(c2cccc([N+](=O)[O-])c2)=NO1 (stereo not drawn) | 45µM | ? | – | – | – | –
Cc1nnc(N/N=C/c2cccc(C(F)(F)F)c2)n1N | – | – | – | ? | – | –
O=S(=O)(NCCNS(=O)(=O)c1cccs1)c1cccs1 | – | – | – | – | – | –
CCOc1ccc(NCc2nc3ccccc3n2CCOc2ccccc2)cc1 | 31.6µM | 17.8µM | – | 11.2µM | – | –
CCN1CCc2c(sc(NC(=O)c3ccc(S(=O)(=O)N4CCOCC4)cc3)c2C(N)=O)C1 | 56µM | – | – | – | – | –
CC(=NNC(=S)SCc1ccccc1)c1ccccn1 | · | 20µM | – | · | – | –
SMILES | G9a block | JMJD2A Tudor | PLK1 PBD inh | BAZ2B block | HP1b chromo inh | PI5P4Ka inh
COc1ccc(C2/C(=C(/O)c3ccccc3)C(=O)C(=O)N2CCCN2CCOCC2)cc1 (stereo not drawn) | –[0.501 µM] | – | – | ? | – | –
COc1ccc(NC(=O)Cn2c(=O)n(CCC(=O)NCCc3ccc(OC)c(OC)c3)c(=O)c3ccccc32)cc1Cl | – | – | · | – | – | ·
COc1ccc2c(c1)N(C)/C(=C/c1cccc[n+]1C)S2 | 35µM | ? | – | ? | – | –
CCOc1ccc(CN2CCC(n3nccc3NC(=O)c3ccccc3OC)CC2)cc1 | ? | – | – | – | – | –
COc1ccc(/C=N/NS(=O)(=O)c2ccc(F)cc2)cc1COc1cc(F)ccc1[N+](=O)[O-] | 6.3µM | – | – | – | – | –
Cc1[nH]n(-c2ccccc2)c(=O)c1-c1cccc(Cl)c1 | –[0.0925 µM] | – | – | ? | – | –
Cc1nnc(NC(=O)c2cccc(S(=O)(=O)N3CC(c4ccccc4)CC3=O)c2)s1 (stereo not drawn) | 50µM | – | – | – | – | –
CNC(=S)N/N=C/c1c(C)nn(-c2ccccc2)c1Cl | –[2.33 µM] | – | – | – | – | ·
COCCN1C(=O)N[C@@H](c2ccc(Br)cc2)C(C(=O)OC)=C1C | – | · | · | – | · | ·
CCOC(=O)c1c(C)oc2ccc(O)c(CN3CCCCC3)c12 | –[12.7 µM] | – | – | – | – | ·
COc1ccc(CC(=O)Nc2ccc(/C(C)=N/NC(=O)c3ccc(OC)cc3OC)cc2)cc1 | – | – | – | – | – | –
C=C(NC(=O)C(=C)NC(=O)c1csc(C2=NC3c4csc(n4)C4NC(=O)c5csc(n5)C([C@@](C)(O)C(C)O)NC(=O)C5CSC(=N5)/C(=C\C)NC(=O)C(C(C)O)NC(=O)c5csc(n5)[C@]3(CC2)NC(=O)C(C)NC(=O)C(=C)NC(=O)C(C)NC(=O)C(C(C)CC)NC2C=Cc3c(C(C)O)cc(nc3C2O)C(=O)OC4C)n1)C(N)=O (stereo partly drawn) | –[12.7 µM] | · | · | – | · | ·
